Assay results reported in PubChem BioAssay (NCI).
About 83,000 compounds went through this panel and 20% of them were active in at least one assay; those are over-represented in the sample as a whole.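 Single-dose data. Exposure time 48 hours. Values below 10 considered active.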 Values without a mark were called inactive. Calls of active or inactive are those of the source.

Assays:
Experiment in all cases: NCI-60 one-dose screen, 48 h (100 = growth as untreated, 0 = no growth, -100 = all killed)
Settings in all cases: 10 µM unless noted
DU-145 prostate = system: DU-145 prostate
K-562 leukemia = system: K-562 leukemia
MALME-3M melanoma = system: MALME-3M melanoma
MDA-MB-231 breast = system: MDA-MB-231 breast
RXF 393 renal = system: RXF 393 renal
SF-268 CNS = system: SF-268 CNS
SF-295 CNS = system: SF-295 CNS
SF-539 CNS = system: SF-539 CNS
UACC-257 melanoma = system: UACC-257 melanoma
M14 melanoma = system: M14 melanoma
HCT-15 colon = system: HCT-15 colon
HT29 colon = system: HT29 colon
SNB-75 CNS = system: SNB-75 CNS
SNB-19 CNS = system: SNB-19 CNS
U251 CNS = system: U251 CNS
PC-3 prostate = system: PC-3 prostate
SK-MEL-5 melanoma = system: SK-MEL-5 melanoma
UACC-62 melanoma = system: UACC-62 melanoma
LOX IMVI melanoma = system: LOX IMVI melanoma
SK-MEL-28 melanoma = system: SK-MEL-28 melanoma

Row | Compound | growth (DU-145 prostate) | growth (K-562 leukemia) [%] | growth (MALME-3M melanoma) | growth (MDA-MB-231 breast) | growth (RXF 393 renal) | growth (SF-268 CNS) [%] | growth (SF-295 CNS) | growth (SF-539 CNS) | growth (UACC-257 melanoma) | growth (M14 melanoma) | growth (HCT-15 colon) | growth (HT29 colon) | growth (SNB-75 CNS) | growth (SNB-19 CNS) [%] | growth (U251 CNS) [%] | growth (PC-3 prostate) | growth (SK-MEL-5 melanoma) | growth (UACC-62 melanoma) | growth (LOX IMVI melanoma) | growth (SK-MEL-28 melanoma)
1 | COc1ccccc1OCC(=O)N1CCCCCC1 | 107% | 83.3 | 89.2% | 113% | 97% | 108 | 106% | 104% | 93.3% | 119% | 103% | 95.2% | 91.4% | 96.2 | 95.3 | 89.8% | 100% | 99.4% | 93.6% | 101%
2 | COc1cc2nc(-c3ccc(C(F)(F)F)cc3)cc(OCCN3CCCC3)c2cc1OC | 84.1% | 47.4 | 85.8% | 74.6% | 65.4% | 81 | 83% | 81.1% | 68.9% | 4.5% (active) | 67.3% | 66.4% | 71.6% | 88.7 | 76.8 | 73.8% | 84.4% | 93.3% | 27% | –
3 | Cc1ccc(C2C3CC4CCCCC4N3[C@@]3(C(=O)Nc4cc(Cl)ccc43)C2C(=O)c2nc3ccccc3[nH]2)cc1 (stereo partly specified) | 64.3% | 26.2 | 33.9% | 30.6% | 15.5% | 38.3 | 27.9% | 50.3% | 35.1% | 27.9% | 21.5% | 19.5% | 45.1% | 49.7 | 38 | 25.3% | 45% | 54.7% | 29.7% | 66.2%
4 | COc1cc2oc(-c3cccc(C(=O)Nc4ccc(Cl)cc4)c3)cc(=O)c2c(OC)c1OC | 42.4% | 16 | 14.2% | -3.1% (active) | -29% (active) | 48.3 | -41.6% (active) | 35.2% | -7.18% (active) | -18% (active) | 17% | 4.57% (active) | 70.6% | 52.7 | 37.4 | 27.1% | -60.1% (active) | -9.87% (active) | 2.16% (active) | -9.19% (active)
5 | COc1ccc(Nc2nc(N)nc3c2CCc2occc2-3)cc1 | 102% | 92.4 | 110% | 99.5% | 114% | 100 | 86.2% | 96.8% | 108% | 93.6% | 92% | 87% | 95% | 99.4 | 103 | 90.4% | 94.6% | 93.9% | 93.1% | 106%
6 | C=CCn1c(SCC(=O)Nc2ccc(C(=O)/C=C/c3cc(OC)c(OC)c(OC)c3)cc2)nnc1-c1cc(-c2ccc(S(C)(=O)=O)cc2)nc2ccccc12 | 94.5% | 50.5 | 89.3% | 77.7% | 60.9% | 86.9 | 97.4% | 86% | 102% | 88.8% | 69.7% | 81.3% | 55.7% | 74.1 | 88.3 | 88.8% | 82.7% | 75.5% | 67% | –
7 | CO[C@@H]1[C@H](N(C)C(=O)c2ccccc2)C[C@@H]2O[C@]1(C)n1c3ccccc3c3c4c(c5c6ccccc6n2c5c31)C(=O)NC4=O | 50.1% | 52.4 | 38.5% | 41.7% | -37.8% (active) | 48.2 | 42.5% | 13.6% | 61.5% | 37.1% | 25% | 42.8% | -14.8% (active) | 63.6 | 44.3 | 26.3% | 40% | 34.1% | 31.4% | 83.1%
8 | CC(Oc1ccc(C(=O)NS(=O)(=O)C(C)(C)C)cc1C(F)(F)F)c1ccc(Oc2ccccc2)cn1 (stereo unspecified) | 97% | 34.7 | 59.4% | 81% | 65.8% | 67.8 | 55.9% | 76% | 78.9% | 57.3% | 41.5% | 59.5% | 48.1% | 63.8 | 58.1 | 93.8% | 45.1% | 36.7% | 60.1% | 61%
9 | O=C(Nc1cccc(Cl)c1)c1cc(Cl)ccc1O | 24.1% | 15.5 | -17.8% (active) | 1.35% (active) | -12.3% (active) | 18 | -60.3% (active) | 19.4% | -4.11% (active) | 8.3% (active) | 12% | 15.5% | -26.8% (active) | 15.9 | 15.7 | -4.48% (active) | -54.4% (active) | 0.352% (active) | -32.5% (active) | 10.1%
10 | Cn1/c(=N/NC(N)=S)ccc2ccccc21 | 103% | 46.4 | 90.8% | 87.7% | 102% | 91.8 | 89.5% | 97.8% | 70% | 86.4% | 82.3% | 57.9% | 101% | 105 | 97.5 | 76.7% | 102% | 102% | 102% | 117%
11 | N#C/C(=C\c1ccc(Br)cc1)n1nnc2cccc(F)c21 | 0.426% (active) | 12.7 | 37.7% | -1.07% (active) | -23.6% (active) | 24.4 | 55.4% | 1.06% (active) | 37.3% | 10.9% | 1.81% (active) | 11.8% | -24.8% (active) | 25.6 | 15.6 | 29% | 1.82% (active) | 22.7% | -56.3% (active) | –
12 | CCCC1C(C(=O)OCC)=C(N)Oc2cc(O)ccc21 (stereo unspecified) | 103% | 85.6 | 98.8% | 93.6% | 131% | 104 | 102% | 93.8% | 104% | 90.5% | 96.7% | 97.8% | 76.9% | 103 | 104 | 77.5% | 96.5% | 94.8% | 90.4% | 114%
13 | O=C(Nc1ccc(Nc2ncccn2)cc1)NC1C=c2ccccc2=CC1 (stereo unspecified) | 109% | 89.1 | 114% | 91.3% | 89.9% | 98.5 | 100% | 100% | 94.9% | 111% | 102% | 103% | 91.8% | 103 | 99 | 108% | 99.7% | 92.9% | 108% | 107%
14 | CCCCCCCCOC(=O)c1ccc(O)c(OC)c1 | 104% | 116 | 99.7% | 85% | 100% | 83.8 | 98.7% | 92.6% | 86.6% | 106% | 105% | 97.7% | 78.8% | 93.2 | 85.8 | 78% | 97.1% | 92% | 59.3% | 105%
15 | CSc1nc(O)c(-c2ccccc2)c(=O)[nH]1 | 107% | 98 | 101% | 98.5% | 116% | 103 | 101% | 100% | 101% | 101% | 102% | 99.9% | 97.1% | 100 | 101 | 96.9% | 101% | 93.1% | 101% | –
16 | NC(=S)N/N=C/c1ccc(OC(=O)COc2cc(Cl)c(Cl)cc2Cl)cn1 | 36.4% | 48.6 | 75.7% | 82.6% | 50.1% | 41.2 | 134% | 29.5% | 78.9% | 41.2% | 81% | 70.7% | 98.8% | 91.6 | 54 | 59.8% | 21.8% | 39.7% | 25.1% | 89%
